PubChem BioAssay (NCI)
Compounds without any hit were thinned out: in the full panel of roughly 83,000, 20% have a hit.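 Percent growth is the endpoint: 0 to 100 indicates growth inhibition (40 means 60% inhibition), 0 means no net growth, and negative values indicate cell death.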 Active and inactive are the calls of the source.

What follows are molecules tested on M14 melanoma (assay: NCI-60 one-dose screen, 48 h (100 = growth as untreated, 0 = no growth, -100 = all killed)). Conditions: 10 µM unless noted.
Method: Growth inhibition of the M14 human tumor cell line is measured as a screen for anti-cancer activity. Cells are grown in 96 well plates and exposed to the test compound for 48 hours. Compounds are tested at a single concentration, which is 10^-5 M for most compounds. The reported endpoint is percent growth (GI% or GIPRCNT), where numbers from 0 - 100% represent growth inhibition, and numbers from -100% - 0 represent cell death. For example, a value of 40 represents 60% growth inhibition. A value of 0 means no net growth occurred over the course of the experiment. A value of -40 indicates 40% of cells at the beginning of the experiment died by the end of the experiment. A value of -100 means all cells are dead at the end of the experiment.
NCI-60 Human Tumor Cell Lines Screen was performed using the standard one-dose NCI protocol, which is described in more detail at https://dtp.cancer.gov/discovery_development/nci-60/default.htm.
Compounds with GIPRCNT values below 10 were considered active. Activity score was based on GIPRCNT using the following formula: […]
Score is 0 for GIPRCNT values of 100 or above, 50 for GIPRCNT values of 0, and 100 for GIPRCNT values of -100.
For `Clc1ccc(C2c3ccccc3-c3nccn32)c(Cl)c1` (stereo not given), the growth was 65% (inactive). For `N#CC1c2ccccc2C=CN1C(=O)N(c1ccccc1)c1ccccc1` (stereo not given), the growth was 42.5% (inactive). With `CC[C@@H](C)/C=C(C)/C=C/C(=O)c1c(O)c(-c2ccc(O)cc2)cn(OC2CC(=O)CCC(C)OC(=O)CC2O)c1=O` (stereo not given in full) the growth was -13.7% (active). In the case of `O=C(c1ccc(N2CCOCC2)cc1[N+](=O)[O-])N1CCOCC1`, the growth is reported as 107% (inactive). For `CC(=O)OCC(=O)[C@@]1(O)CC[C@H]2[C@@H]3CCC4=CC(=O)CC[C@]4(C)[C@@]3(F)[C@@H](O)C[C@@]21C`, the growth was 85.7% (inactive). For `O=C1C(=O)c2c(nc3ccc(Cl)cn23)-c2ccccc21`, the growth was -98.7% (active). `CC(=O)[C@H]1CC[C@H]2[C@@H]3C[C@H](C)C4=CC(=O)CC[C@]4(C)[C@H]3C(=O)C[C@]12C` was tested, and the growth was 101% (inactive). With `O=C(/C=C/c1c(-c2ccccc2)[nH]c2ccccc12)S(=O)(=O)c1ccccc1` the growth was 51.7% (inactive). In the case of `CCOc1cc(/C=C/C(=O)CC(=O)/C=C/c2ccc(OC(=O)CNc3nc4ccc(OC)cc4s3)c(OCC)c2)ccc1OC(=O)CNc1nc2ccc(OC)cc2s1`, the growth is reported as 21.1% (inactive). For `COc1ccc2c(c1)[n+](=O)c(C(=O)/C=C/c1cc(OC)c(OC)c(OC)c1)c(C)n2[O-]`, the growth was 80.1% (inactive). `Cc1ccc(/C=C(/C#N)n2nnc3ncccc32)cc1` was tested, and the growth was -4.85% (active). With `N#Cc1ccccc1C#Cc1ccccc1C#Cc1ccc(OCCCCCCOc2ccc(C#Cc3ccccc3C#Cc3ccccc3C#N)cc2)cc1` the growth was 85.8% (inactive). In the case of `O=C1C=CC(=O)N1c1ccccn1`, the growth is reported as 105% (inactive). In the case of `CCOc1cc(CCNS(=O)(=O)c2ccc(C)cc2)c(C(C)=O)cc1OCC`, the growth is reported as 79.9% [100 µM] (inactive). `O=C1CSC(c2ccccc2O)N1c1nnc(Cn2ccnc2)o1` (stereo not given) was tested, and the growth was 59.8% (inactive). For `CC(C)Cn1cnc2c(NCn3nc(-c4cc(Cl)cc(Cl)c4Cl)n(/N=C/c4ccc(Cl)cc4)c3=S)nc3ccccc3c21`, the growth was 104% (inactive). In the case of `O=C(/C=C/c1cccc(O)c1)c1cccc(-n2cc(-c3ccccc3)[nH]c2=O)c1`, the growth is reported as 64.5% (inactive). `COc1ccc(C(=O)COc2ccc(/C=C3\Oc4ccc5ccccc5c4C3=O)cc2)cc1` was tested, and the growth was 99.5% (inactive). In the case of `C/C(=C\CCc1ccoc1)CC/C=C(\C)CCCC1COC(=O)C1` (stereo not given), the growth is reported as 104% (inactive). With `COc1cc(-c2nc3sc4c(c3c(=O)[nH]2)CCCCCC4)cc(OC)c1OC` the growth was 23.1% (inactive). In the case of `CN(C)CCCN=c1cc2c(=O)n(CCCN(C)C)c(=O)c3c(NCCCN(C)C)cc4c(O)n(CCCN(C)C)c(=O)c1c4c3-2`, the growth is reported as 3.47% (active). `CCOC(=O)/C=C1/SC(=Nc2ccc(C#N)cc2)N(Cc2ccco2)C1=O` was tested, and the growth was 25.8% (inactive). For `CC(C)Sc1nc(Cl)c(C#N)c(-c2ccc(F)cc2)n1`, the growth was 94.5% (inactive). For `Cc1nn2c(/C=C3/C(=O)Nc4cc(Cl)ccc43)c(-c3ccccc3)nc2s1`, the growth was 22.2% (inactive). For `COCCOCCOCCOCCOc1ccc2c(c1)C(=O)c1nc3ncccc3c(=O)n1-2`, the growth was -90.4% (active). For `CCc1ccc(-c2nc(SCC(=O)NC3CCCCC3)n[nH]2)cc1`, the growth was 77.7% (inactive). `c1ccc2nc(Cn3c[n+](Cc4ccc5ccccc5n4)c4ccccc43)ccc2c1` was tested, and the growth was 21.7% (inactive). With `CC(=O)Nc1cc(C(c2ccccc2)c2ccccc2)cc(C(c2ccccc2)c2ccccc2)c1C` the growth was 79.2% (inactive). With `CC1CN(CC(O)c2ccc(Br)cc2)CCO1` (stereo not given) the growth was 104% (inactive). `C[C@@H]1CN(c2nc3c(cc2F)c(=O)c(C(=O)O)cn3C(C)(C)C)C[C@H](C)N1` was tested, and the growth was 98.8% (inactive). `Cc1cc(=O)[nH]c(/C(=N/Nc2ccccc2)C(=O)c2ccc(Cl)cc2)n1` was tested, and the growth was 97.1% (inactive). In the case of `Cc1ccc(-c2c3c(N)nc(-c4ccncc4)nc3nc3c2c(C)nn3-c2ccccc2)cc1`, the growth is reported as 44.3% (inactive). With `CCOC(=O)CCC(=O)O[C@H]1[C@H](O[C@@H]2[C@@H](C)[C@H](O[C@H]3C[C@@](C)(OC)[C@@H](O)[C@H](C)O3)[C@@H](C)C(=O)O[C@H](CC)[C@@](C)(O)[C@H](O)[C@@H](C)C(=O)[C@H](C)C[C@@]2(C)O)O[C@H](C)C[C@@H]1N(C)C` the growth was 97.2% (inactive). `O=C(COc1ccc(/C=C2\Cc3ccccc3C2=O)cc1)c1ccc(Cl)cc1` was tested, and the growth was 104% (inactive). With `O=C(NC1CCCCC1)c1ccc(Nc2ncnc3c2cnn3-c2ccccc2)cc1` the growth was 69.1% (inactive). For `OC(c1cc(-c2cccc(Cl)c2)nc2ccccc12)C1CCCCN1` (stereo not given), the growth was -81.5% (active). For `NS(=O)(=O)c1ccc(N2CC(c3nc4ccccc4[nH]3)CC2=O)cc1` (stereo not given), the growth was 96.9% (inactive). `Nc1ccccc1C#Cc1ccccc1C#Cc1ccc(OCCCCCCOc2ccc(C#Cc3ccccc3C#Cc3ccccc3N)cc2)cc1` was tested, and the growth was 108% (inactive). With `Cc1ccc(C2=Nc3c(ccc4c(C)c(C)c(=O)oc34)OC2)cc1` the growth was 103% (inactive). `Cn1c(N2N=C(c3ccc(Cl)cc3)CC2c2ccccc2)nc(-c2ccccc2)c(C#N)c1=O` (stereo not given) was tested, and the growth was 90% (inactive).
